Test results as given in PubChem BioAssay (NCI).
About 83,000 compounds went through this panel and 20% of them were active in at least one assay; those are over-represented in the sample as a whole.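 The test compound was applied at a single concentration to cells in 96-well plates for 48 hours, and percent growth was recorded.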 Values without a mark were called inactive. Active and inactive are the calls of the source. The calls were made as follows: active = growth percent below 10; inactive = the rest.

Tests used:
Experiment in all cases: NCI-60 one-dose screen, 48 h (100 = growth as untreated, 0 = no growth, -100 = all killed)
Conditions in all cases: 10 µM unless noted
T-47D breast = system: T-47D breast
BT-549 breast = system: BT-549 breast
MDA-MB-435 melanoma = system: MDA-MB-435 melanoma
SW-620 colon = system: SW-620 colon
MCF7 breast = system: MCF7 breast
HCT-116 colon = system: HCT-116 colon
HCC-2998 colon = system: HCC-2998 colon
KM12 colon = system: KM12 colon

SMILES | growth (T-47D breast) | growth (BT-549 breast) | growth (MDA-MB-435 melanoma) | growth (SW-620 colon) | growth (MCF7 breast) | growth (HCT-116 colon) | growth (HCC-2998 colon) | growth (KM12 colon)
CCN(CC)CCOc1ccc(/C(=C(\C)Cc2ccc(OC)cc2)c2ccc(O)cc2)cc1 | 20.3% | 56.7% | -67.8% (active) | -25.2% (active) | -14.8% (active) | -34.8% (active) | 0.439% (active) | 32.4%
CCCC1Cc2cc(-n3nc(C)c4c3CC(C)(C)CC4=O)cc(NC3CCC(O)CC3)c2C(=O)N1 (stereo unspecified) | 46.9% | 68.4% | 26.8% | 20.4% | 36.5% | 15.4% | 34.2% | 15.5%
CCc1ccc(Cc2cnc(NC(=O)c3cc(C)oc3C)s2)cc1 | 34.4% | 44.8% | -21.5% (active) | 18.3% | 16.5% | 20.4% | 58.3% | 22%
O=C1c2ccccc2C(=O)c2cc(Cn3c[n+](Cc4ccc5ccccc5c4)c4ccccc43)ccc21 | 41.2% | 47% | 38.4% | 64.4% | 39.9% | 41.2% | 46.2% | 25.5%
CC(C)=CC(=O)C1C(=O)c2ccccc2C1=O | 97.3% | 108% | 98.9% | 102% | 93.4% | 103% | 111% | 103%
CCOC(=O)c1cc(C(=O)c2cc(OC)cc(OC)c2)n2ccccc12 | 49.3% | 35.7% | -4.66% (active) | 28.2% | 22.3% | 12.2% | 54.7% | 24.2%
CC(C)=CCC[C@](C)(O)C1CC[C@]2(C)[C@@H]1CC[C@@H]1[C@@]3(C)CC/C(=N\OCCC#N)C(C)(C)[C@@H]3CC[C@]12C (stereo partly specified) | 52.6% | 102% | 87.7% | 78.8% | 63.2% | 66.2% | 84.5% | 84.7%
FC(F)(F)c1cccc(-c2nnn(Cc3cc(-c4cccc(Cl)c4)no3)n2)c1 | 108% | 97.7% | 105% | 106% | 99.1% | 96.7% | 103% | 102%
Cc1ccccc1NC(=O)c1sc2nc3c(cc2c1N)CCCC3 | 29.6% | 63.5% | -18.4% (active) | 19.2% | 13.3% | 29% | 64.8% | 25.2%
Nc1nc(N)c2c(n1)NC(c1ccc3c(c1)OCO3)CC(c1cccc(Nc3ccncc3)c1)=N2 (stereo unspecified) | 88.5% | 117% | 50.5% | 58% | 63% | 43.7% | 88.1% | 80%
O=[N+]([O-])c1ccc(Oc2cccc3c(Oc4ccc([N+](=O)[O-])cc4[N+](=O)[O-])cccc23)c([N+](=O)[O-])c1 | 81.7% | 82.4% | 106% | 87.8% | 76.6% | 83.1% | 110% | 86.7%
COC(=O)[C@H](C)NC(=O)c1ccc(NC(=O)c2[nH]c(C)c(Cl)c2Cl)c(OCCN)c1 | 99.6% | 97% | 104% | 102% | 81.5% | 106% | 95.4% | 92.5%
O=C1CCC(C(=O)N/N=C/c2ccc([N+](=O)[O-])cc2)N1 (stereo unspecified) | 99.2% | 106% | 102% | 105% | 94.8% | 105% | 95.3% | 105%
COc1ccc(/C(C)=C(\c2ccc(Cl)cc2)c2ccc(OCCCN(C)C)cc2)cc1 | 58.1% | 82.3% | 39% | 46.3% | 36.9% | 37.4% | 100% | 56.5%
COc1ccc(NC(=O)c2ccc(NC3=C(c4ccc(Cl)cc4)C(=O)NC3=O)cc2)cc1 | 62.3% | 82.1% | 95.3% | 103% | 83.5% | 88.9% | 97.6% | 80.9%
Cn1cc(-c2ccc3occ(-c4cccc(-c5ccncc5)c4)c3n2)cn1 | -6.42% (active) | 10.9% | -2.73% (active) | 17.8% | 6.54% (active) | 10.4% | 45% | 12.4%

SMILES | growth (T-47D breast) | growth (BT-549 breast) | growth (MDA-MB-435 melanoma) | growth (SW-620 colon) | growth (MCF7 breast) | growth (HCT-116 colon) | growth (HCC-2998 colon) | growth (KM12 colon)
CCOC(=O)C1=C(C)N(C)C(=O)N(C)C1c1ccccc1 (stereo unspecified) | 96.3% | 110% | 89.2% | 97.5% | 107% | 79.4% | 93.2% | 103%
COc1cc2cc(Oc3ccc(NC(=O)Nc4ccc(F)c(C(F)(F)F)c4)cc3)c(C)nc2cc1OCCN1CCCCC1 | 78.5% | 85.3% | -92.5% (active) | -76.2% (active) | -75% (active) | -89.8% (active) | 96.9% | -79.9% (active)
O=C1NCCN1/N=C/c1c(Cl)n(Cc2ccc(Cl)cc2)c2ccccc12 | 113% | 79.2% | 85.6% | 108% | 84.7% | 89.5% | 95.9% | 110%
CCN1C(=O)N(CC)C2C1NN=c1s/c(=C\c3ccc(F)cc3)c(=O)n12 (stereo unspecified) | 57.8% | 14.5% | -38.8% (active) | 19.6% | 18.2% | 13.6% | 18.8% | 7.33% (active)
O=C(/C=C/c1cccc([N+](=O)[O-])c1)c1ccc(Nc2nc(Nc3ccc(F)cc3)nc(Nc3ccc(Cl)cc3)n2)cc1 | 81.4% | 103% | 102% | 104% | 67.1% | 97.1% | 103% | 105%
Nc1ncc(-c2ccc3ncnc(N4CCc5cc(F)c(Cl)cc54)c3c2)cc1C=O | 7.88% (active) | 9.08% (active) | 0.36% (active) | 37.9% | 11.8% | 36.6% | 21.2% | 39.2%
O=C(Nc1ncc(Cc2ccccc2)s1)c1ccc2c(c1)OCCO2 | 36% | 36.1% | -4.27% (active) | 35.2% | 10.8% | 9.23% (active) | 13.3% | 9.34% (active)
N#Cc1c(-c2ccc(Cl)cc2)nc(NN=Cc2cccc(Cl)c2)nc1N1CCOCC1 | 76.6% | 93.6% | 92% | 53.3% | 85.9% | 70.8% | 105% | 84%
Cc1nn(C)c2ncnc(Nc3ccccc3Br)c12 | 94.8% | 108% | 106% | 106% | 95.6% | 110% | 108% | 108%
COc1cc2cc(Oc3ccc(NC(=O)Nc4ccc(Cl)c(Cl)c4)cc3)c(C)nc2cc1OCCN1CCCCC1 | 85.9% | 88.1% | 74.2% | 14.4% | 55.9% | 91.3% | 104% | 63.3%
Oc1cccc(-c2nc(-c3n[nH]c(=S)n3-c3ccccc3)cc3c2[nH]c2ccccc23)c1 | 47.7% | -15.9% (active) | 3.44% (active) | 20% | 17.8% | 10.6% | -15.2% (active) | 13%
CCCCCCCCCCCCCCCCCCOc1ccccc1CC(=O)OCC[N+]1(C)CCCCC1 | 66.9% | 58% | 57% | 68.3% | 51.1% | 30.2% | 40.3% | 86.5%
CCCCN(CCC#N)C(N)=O | 100% | 109% | 110% | 99.2% | 105% | 106% | 103% | 105%
CCOC(=O)C#Cc1c(CC(=O)OCC)nnn1[C@H]1O[C@@H](CO)[C@@H]2OC(C)(C)O[C@@H]21 | 38.2% | 87.3% | 87.2% | -19% (active) | 11.5% | 65.2% | 107% | 103%
O=C(Nc1ncc(Cc2ccccc2)s1)c1cc(-c2ccccc2)nc2ccccc12 | 91.7% | 99.3% | 104% | 96.2% | 91.1% | 95.3% | 99.2% | 105%
C#CCOC(=O)C(N)CSSCC(N)C(=O)O (stereo unspecified) | 100% | 104% | 89.1% | 85% | 99.5% | 91.8% | 101% | 108%
